# Results published in PubChem BioAssay (NCATS).
# Inconclusive results are not listed. Entries that show only a call come without a potency. The source made the active and inactive calls. Unless noted, calls follow the shape of the dose curve; as a rule, active = well fitted curve in the direction sought with a large enough effect; inconclusive = small, poorly fitted or top-dose-only effect, or another doubt; inactive = no such curve, though single readings can be large; an effect the other way counts as inactive or inconclusive.
# Experiments:
# [1] = qHTS assay to identify small molecule inhibitors of chordoma cells - UCH-2 (AID 1259356); also: series mostly up to about 46 µM
# [2] = P-glycoprotein substrates identified in KB-8-5-11 adenocarcinoma cell line, qHTS therapeutic library screen (AID 1346987); also: nearly all actives have a fitted effect of over 65% in size; also: potency is read from the fitted curve at half-maximal effect
# In short: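 P-gp-mediated resistance screen: KB-8-5-11 cells treated 72 h with compounds in dose-response. CellTiter-Glo viability.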
# [3] = Identifying Small Molecule Inhibitors of Pancreatic Cancer Stem Cells (A2780, Spheroid) (AID 1259357);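 also: compound exposure lasted 48 h before the ATP luminescence read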
# In short: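 Cytotoxicity read by CellTiter-Glo luminescence after 48 h compound exposure at 37C; percent activity scaled between DMSO-treated cells and cell-free wells. Spheroid formats used cells pre-formed 14 days in stem cell media on hydrogel.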
# [4] = Identifying Small Molecule Inhibitors of Pancreatic Cancer Stem Cells (SN12C, Adherent) (AID 1259358);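 also: cell survival measured after 48 h of compound exposure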
# In short: (§1)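 Luminescent ATP readout (CellTiter-Glo) quantifies surviving cells after a 48 h drug incubation. Normalization uses DMSO wells as no inhibition and media-only wells as full inhibition; bortezomib served as positive control.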
# [5] = Identifying Small Molecule Inhibitors of Pancreatic Cancer Stem Cells (SN12C, Spheroid) (AID 1259360)
# Description: Progenitor-like cancer cells, often referred to as cancer stem cells (CSC), are believed to be the drivers of therapeutic resistance and rapid recurrence. CSCs are postulated to reside in specific niches characterized by low oxygen tension, limited nutrient supply, and high redox load. Selectively targeting CSC, alone or in combination with cytotoxic agents, as a means to produce durable remissions is an appealing concept. Modeling these cells in in vitro setting is an important step in finding new therapies and/or targets. Multiple reports highlight that forcing cells in culture into 3-dimensionaly architectures (spheroids) re-establishes key progenitor-like transcriptional signatures. Pancreatic cancer is among the diseases with the most dismal outlook which is driven, largely, by recurance following front-line therapies. […]
# Multicellular tumor spheroids from Panc1, MiaPaCa-2, and the primary low-passage tissue culture line SB.06 were seeded in stem cell media (SCM) in nonadherent 6-well plates coated with hydrogel (Corning Life Sciences, Chelmsford, Mass) and pancreatic spheres generated for 14 days before screening. […] Plates were incubated at room temperature for 10 minutes prior to reading the luminescence on the Viewlux (PerkinElmer). […]
# [6] = Identifying Small Molecule Inhibitors of Pancreatic Cancer Stem Cells (A278, Adherent) (AID 1259361); also: nearly all actives have a fitted effect of over 35% in size
# In short: as §1
# [7] = Natriuretic polypeptide receptor (hNpr1) antagonism - Pilot counterscreen GloSensor control cell line (AID 1347045; calls by dose curve; also: series mostly up to about 38 µM)
# In short: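 This counterscreen uses HEK293 cells expressing the GIP/pGS-40F cGMP biosensor. Compound-treated cells are challenged with 50 uM sodium nitroprusside, and the luciferase signal is compared before and after stimulation.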
# [8] = molecular target: Atrial natriuretic peptide receptor 1 (Homo sapiens) (UniProt P16066); test: Natriuretic polypeptide receptor (hNpr1) antagonism - Pilot screen (AID 1347049; calls by dose curve;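 also: agonist-evoked cGMP luminescence read 20 min after hNppA addition; series mostly up to about 58 µM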)
# Sequence of Atrial natriuretic peptide receptor 1 (Homo sapiens) (P16066 whole entry, looked up): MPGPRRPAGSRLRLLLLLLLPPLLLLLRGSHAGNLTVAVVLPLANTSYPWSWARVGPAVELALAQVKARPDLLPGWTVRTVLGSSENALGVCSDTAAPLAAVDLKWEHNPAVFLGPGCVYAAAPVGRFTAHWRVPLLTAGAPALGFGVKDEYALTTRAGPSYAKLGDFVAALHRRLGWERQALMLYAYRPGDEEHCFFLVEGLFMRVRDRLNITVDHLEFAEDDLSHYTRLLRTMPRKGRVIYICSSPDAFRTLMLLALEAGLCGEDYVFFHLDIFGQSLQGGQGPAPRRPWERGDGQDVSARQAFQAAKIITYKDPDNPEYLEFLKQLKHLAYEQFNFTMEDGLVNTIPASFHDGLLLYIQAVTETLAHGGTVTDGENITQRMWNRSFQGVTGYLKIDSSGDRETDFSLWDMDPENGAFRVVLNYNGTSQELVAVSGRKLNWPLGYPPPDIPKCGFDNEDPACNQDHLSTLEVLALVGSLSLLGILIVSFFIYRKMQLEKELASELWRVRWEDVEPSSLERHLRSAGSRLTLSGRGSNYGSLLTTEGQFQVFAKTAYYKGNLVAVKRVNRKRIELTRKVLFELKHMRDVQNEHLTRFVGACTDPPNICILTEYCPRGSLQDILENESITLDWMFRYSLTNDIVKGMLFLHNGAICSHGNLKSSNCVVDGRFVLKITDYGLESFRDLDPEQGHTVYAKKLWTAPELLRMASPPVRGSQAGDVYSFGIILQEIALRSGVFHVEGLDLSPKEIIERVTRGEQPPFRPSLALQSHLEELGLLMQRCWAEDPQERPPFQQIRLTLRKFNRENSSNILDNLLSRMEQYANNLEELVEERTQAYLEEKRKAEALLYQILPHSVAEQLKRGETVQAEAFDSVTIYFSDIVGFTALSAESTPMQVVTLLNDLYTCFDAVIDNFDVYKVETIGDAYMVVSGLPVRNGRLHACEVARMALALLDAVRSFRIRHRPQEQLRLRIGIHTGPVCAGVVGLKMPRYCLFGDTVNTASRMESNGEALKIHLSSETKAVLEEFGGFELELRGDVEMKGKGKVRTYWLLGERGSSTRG
# In short: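 HEK293 cells co-expressing hNpr1 and the GloSensor pGS-40F cGMP luciferase sensor were preloaded with 2% GloSensor reagent for 2 h. Compounds were added for 30 min at room temperature, then cells were stimulated with 0.1 nM hNppA for 20 min before luminescence readout.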
# [9] = molecular target: Atrial natriuretic peptide receptor 2 (Homo sapiens) (UniProt P20594); test: Natriuretic polypeptide receptor (hNpr2) antagonism - Pilot subtype selectivity assay (AID 1347050; calls by dose curve)
# Sequence of Atrial natriuretic peptide receptor 2 (Homo sapiens) (P20594 whole entry, looked up): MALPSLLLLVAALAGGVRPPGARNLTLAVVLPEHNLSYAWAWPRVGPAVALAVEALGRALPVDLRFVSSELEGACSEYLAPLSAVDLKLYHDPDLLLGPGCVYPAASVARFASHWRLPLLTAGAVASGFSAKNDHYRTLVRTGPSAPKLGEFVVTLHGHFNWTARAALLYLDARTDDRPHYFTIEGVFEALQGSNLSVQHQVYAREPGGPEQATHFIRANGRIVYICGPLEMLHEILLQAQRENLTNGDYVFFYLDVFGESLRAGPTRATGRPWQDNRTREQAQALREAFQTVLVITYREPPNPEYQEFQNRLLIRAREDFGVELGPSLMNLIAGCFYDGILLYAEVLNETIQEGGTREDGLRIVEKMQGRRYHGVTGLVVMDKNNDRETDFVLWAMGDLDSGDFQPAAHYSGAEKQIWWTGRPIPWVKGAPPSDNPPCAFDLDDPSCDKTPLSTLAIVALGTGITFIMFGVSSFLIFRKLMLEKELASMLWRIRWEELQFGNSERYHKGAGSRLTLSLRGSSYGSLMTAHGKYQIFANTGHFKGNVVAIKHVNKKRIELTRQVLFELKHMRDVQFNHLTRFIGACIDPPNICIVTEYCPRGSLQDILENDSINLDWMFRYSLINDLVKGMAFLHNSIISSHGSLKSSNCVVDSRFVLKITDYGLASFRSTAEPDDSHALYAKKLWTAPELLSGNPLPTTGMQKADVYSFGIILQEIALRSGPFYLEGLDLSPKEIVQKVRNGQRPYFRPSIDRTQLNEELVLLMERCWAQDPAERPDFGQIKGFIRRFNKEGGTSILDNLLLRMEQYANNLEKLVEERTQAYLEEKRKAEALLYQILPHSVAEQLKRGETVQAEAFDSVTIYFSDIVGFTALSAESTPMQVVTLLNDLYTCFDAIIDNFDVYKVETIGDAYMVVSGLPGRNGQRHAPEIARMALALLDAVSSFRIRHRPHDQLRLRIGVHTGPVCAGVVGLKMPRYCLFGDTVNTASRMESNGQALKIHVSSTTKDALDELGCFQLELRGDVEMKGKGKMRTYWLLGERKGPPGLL
# In short: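 cGMP-sensor HEK293/hNpr2 cells; 2% GloSensor reagent 2 h RT; compounds 30 min; baseline luminescence read; 1 nM hNppC agonist 20 min RT; final luminescence read by CCD camera. Antagonism = reduced post-agonist signal.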
structure (smiles),measurement,setting,value
CNC(=O)NC(O)C(Cl)(Cl)Cl (stereo not drawn),Potency,[1],inactive
same,Potency,[2],inactive
C[C@]12Cc3nonc3C[C@@H]1CC[C@@H]1[C@@H]2CC[C@@]2(C)[C@H]1CC[C@]2(C)O,Potency,[1],inactive
same,Potency,[2],5.8 µM (active)
C[N+]1(C)[C@@H]2CC[C@H]1CC(OC(=O)C(CO)c1ccccc1)C2 (stereo partly drawn),Potency,[1],inactive
same,Potency,[2],inactive
C=CCOC(Cn1ccnc1)c1ccc(Cl)cc1Cl (stereo not drawn),Potency,[1],inactive
same,Potency,[2],20.6 µM (active)
O=C(CCCN1CCC(n2c(=O)[nH]c3ccccc32)CC1)c1ccc(F)cc1,Potency,[1],inactive
CN1[C@@H]2CC[C@H]1CC(OC(=O)c1cc(Cl)cc(Cl)c1)C2 (stereo partly drawn),Potency,[1],inactive
CN1C(=O)[C@@H](NC(=O)c2cc3ccccc3[nH]2)N=C(c2ccccc2)c2ccccc21,Potency,[1],inactive
CC(C)(O)C(Cl)(Cl)Cl,Potency,[1],inactive
CCN(CC)CCOC(=O)C(C)(c1ccccc1)c1ccccc1,Potency,[1],inactive
CN(C)C(=S)SSC(=S)N(C)C,Potency,[1],inactive
C[C@@H]1CC[C@H]2[C@@H](C)C(=O)O[C@@H]3O[C@@]4(C)CC[C@@H]1[C@]32OO4,Potency,[1],inactive
O=C1NCN(c2ccccc2)C12CCN(CCCOc1ccc(F)cc1)CC2,Potency,[1],inactive
CCC1(CC)C(=O)NC(=O)NC1=O,Potency,[1],inactive
same,Potency,[2],inactive
O=C(NC(=O)c1c(F)cccc1F)Nc1cc(Cl)c(OC(F)(F)C(F)C(F)(F)F)cc1Cl (stereo not drawn),Potency,[1],inactive
CN1C(=O)CN=C(c2ccccc2)c2cc([N+](=O)[O-])ccc21,Potency,[1],inactive
O=C(O)c1nn(Cc2ccc(Cl)cc2Cl)c2ccccc12,Potency,[1],inactive
same,outcome,[3],inactive
same,outcome,[4],inactive
same,outcome,[5],inactive
same,outcome,[6],inactive
same,Potency,[2],inactive
same,outcome,[7],inactive
same,outcome,[8],inactive
same,outcome,[9],inactive
COP(=S)(OC)Oc1ccc(Sc2ccc(OP(=S)(OC)OC)cc2)cc1,Potency,[1],inactive
CCCCCCCCCCCC[N+](C)(C)CCOc1ccccc1,Potency,[1],inactive
same,Potency,[2],inactive
CC(Cc1ccccc1)NCc1ccccc1Cl (stereo not drawn),Potency,[1],inactive
same,Potency,[2],inactive
C=CCN1CC[C@]23CCCC[C@H]2[C@H]1Cc1ccc(O)cc13,Potency,[1],inactive
C[C@@H]1CN(C2CCC(C#N)(c3ccc(F)cc3)CC2)CC[C@]1(C(=O)O)c1ccccc1 (stereo partly drawn),Potency,[1],inactive
same,Potency,[2],inactive
Clc1ccc(CO/N=C(\Cn2ccnc2)c2ccc(Cl)cc2Cl)c(Cl)c1,Potency,[1],inactive
CCCC(C)C1(CC)C(=O)N=C(S)NC1=O (stereo not drawn),Potency,[1],inactive
CCOC(=O)NC(O)C(Cl)(Cl)Cl (stereo not drawn),Potency,[1],inactive
same,Potency,[2],inactive
COc1cc(N)c(Cl)cc1C(=O)NC1CN2CCC1CC2 (stereo not drawn),Potency,[1],inactive
same,Potency,[2],inactive
CC(C)=C[C@@H]1[C@@H](C(=O)OCc2coc(Cc3ccccc3)c2)C1(C)C,Potency,[1],inactive
same,Potency,[2],inactive
CCC(=O)O[C@H]1CC[C@H]2[C@@H]3CCC4=CC(=O)CC[C@]4(C)[C@H]3CC[C@]12C,Potency,[1],inactive
same,Potency,[2],2.78 µM (active)
Cc1c(Cl)c(=O)oc2cc(OP(=O)(OCCCl)OCCCl)ccc12,Potency,[1],inactive
same,Potency,[2],6.51 µM (active)
CCNc1nc(Cl)nc(NCC)n1,Potency,[1],inactive
same,Potency,[2],inactive
Clc1ccc(C(OCCN2CCCCC2)c2ccccc2)cc1 (stereo not drawn),Potency,[1],inactive
C[C@]12C=CC(=O)C=C1CC[C@@H]1[C@@H]2CC[C@@]2(C)[C@H]1CC[C@]2(C)O,Potency,[1],inactive
Cc1ccc(N=CN(C)C=Nc2ccc(C)cc2C)c(C)c1,Potency,[1],inactive
same,Potency,[2],inactive
CN1C[C@@H](NS(=O)(=O)N(C)C)C[C@@H]2c3cccc4c3c(cn4C)C[C@H]21,Potency,[1],inactive
CC[n+]1c(-c2ccccc2)c2cc(N)ccc2c2ccc(N)cc21,Potency,[1],inactive
same,Potency,[2],inactive
ClC1=C(Cl)C2(Cl)C(CBr)CC1(Cl)C2(Cl)Cl (stereo not drawn),Potency,[1],inactive
same,Potency,[2],inactive
CCN(CC)C(C)C(=O)c1ccccc1 (stereo not drawn),Potency,[1],inactive
same,Potency,[2],inactive
C#C[C@]1(O)C=C[C@H]2[C@@H]3CCC4=CC(=O)CC[C@@H]4[C@H]3CC[C@@]21CC,Potency,[1],inactive
same,Potency,[2],6.51 µM (active)
Clc1ccc(CSC(Cn2ccnc2)c2ccc(Cl)cc2Cl)cc1 (stereo not drawn),Potency,[1],inactive
Cc1ncc2n1-c1ccc(Cl)cc1C(c1ccccc1F)=NC2,Potency,[1],inactive
COP(=O)(OC)C(O)C(Cl)(Cl)Cl (stereo not drawn),Potency,[1],inactive
same,Potency,[2],inactive
C[N+](C)(C)CCOC(=O)C(O)(c1ccccc1)c1ccccc1,Potency,[1],inactive
same,Potency,[2],inactive
Nc1ccc(N)cc1,Potency,[1],inactive
same,Potency,[2],inactive
CC[C@]1(O)CC[C@H]2[C@@H]3CCC4=CCCC[C@@H]4[C@H]3CC[C@@]21C,Potency,[1],inactive
same,Potency,[2],6.51 µM (active)
CC1=C2[C@H]3OC(=O)[C@@H](C)[C@@H]3CC[C@@]2(C)C=CC1=O,Potency,[1],inactive
same,Potency,[2],inactive
CCC1(c2ccccc2)CCC(=O)NC1=O (stereo not drawn),Potency,[1],inactive
same,Potency,[2],inactive
